VACV mCherry inh – vaccinia inhibition (mCherry reporter); Vaccinia virus mCherry reporter infection, fluorescence; Potency, µM (doses to about 36.5 µM), for the others: top-dose activity change, negative = inhibition, usual class: inhibitors; actives 0.63% (n = 310,000); calls by dose curve; tested in A549 cells; note: potency is the fitted concentration of half-maximal effect; nearly all actives have a fitted effect of over 35% in size
VACV Venus inh – vaccinia inhibition (Venus reporter) | Vaccinia virus Venus reporter expression, fluorescence | Potency, µM (top dose mostly 36.5 µM), inactives show top-dose activity change, negative = inhibition, most hits filed as inhibitors | actives 0.46% (n = 330,000) | AID 720580; calls by dose curve; tested in A549 cells; note: potency is the fitted concentration of half-maximal effect; nearly all actives have a fitted effect of over 30% in size
HCMV inh – inhibitors of human cytomegalovirus; HFF cells, HCMV-luciferase reporter, 72 h; active compounds read low; activity change, negative = inhibition, % at 57.5 µM; actives 4.5% (n = 410,000); AID 1259415; in the data active = activity change below about -60%; inconclusive = no clear call, values can overlap the other calls; inactive = above about -39%
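HFF cells seeded 16 h at 37C, treated with compounds, infected with luciferase-reporter HCMV at MOI 1 PFU/cell; luciferase read at 72 h post infection, normalized to buffer-only and Salinomycin controls.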
LASV entry inh – inhibitors of Lassa virus binding or cell entry. Lassa virus pseudotype entry inhibition, cell reporter. Potency, µM (doses to about 37.9 µM), without a hit: at the top dose activity change, negative = inhibition, actives largely listed as inhibitors. actives 1.2% (n = 300,000). AID 540256; calls by dose curve; tested in HEK293 cells; note: potency is the fitted concentration of half-maximal effect; nearly all actives have a fitted effect of over 50% in size
HCV inh – HCV inhibition; AID 651820; Potency, µM (series often up to 41.8 µM), without a hit: at the highest dose activity change, negative = inhibition, most hits filed as inhibitors; actives 3.4% (n = 340,000); Huh7.5.1 HCVcc-Cre infection, luciferase reporter, 44 h; active = well fitted inhibition curve with a large enough effect; inconclusive = small, poorly fitted or top-dose-only effect, or another doubt; inactive = no such curve, though single readings can be large or run the other way; note: potency is the fitted concentration of half-maximal effect
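Whole-lifecycle infectious HCVcc-Cre system; cells 1,000/well, compound then virus (~0.5 moi) added 4 h after plating, 44 h culture. Luciferase read 15 sec following 15 min substrate incubation, room temp.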
MARV entry inh – blocks Marburg virus binding to or entry into cells | Marburg virus pseudotyped entry inhibition, cell reporter | Potency, µM (titrated, usually from 37.8 µM), for inactives: at the top dose activity change, negative = inhibition, actives largely listed as inhibitors | actives 1.8% (n = 300,000); calls by dose curve; tested in HEK293 cells; note: potency is the fitted concentration of half-maximal effect
* hit, by the source's call; i = inactive; u = inconclusive; x = no result given; [ ] = remark or other dose. Most compounds without a hit are left out; they make up all but 7.8% or so of the library. % is set by controls: 0 for no effect and ±100 for the full control effect.

SMILES	VACV mCherry inh	VACV Venus inh	HCMV inh	LASV entry inh	HCV inh	MARV entry inh
CCCCCn1c(=O)c(C(=O)Nc2ccccc2)c(O)c2ccccc21	x	x	1.7	x	4.2%	x
COc1ccc(CC(=O)Nc2sc3c(c2C(=O)Nc2cccc(Cl)c2)CCCCC3)cc1	-24.7%	u	-106.4*	-7.9%[46.1 µM]	x	x
Cc1ccc(C)c(N2CCN(c3nc4ccccc4n4nnnc34)CC2)c1	-5.0%	14.0%	117.7	21.6%[46.1 µM]	x	u
Clc1cccc(Cl)c1C[n+]1cccc2ccccc21	-27.6%	-17.9%	-81.3*	u	u	u
Cn1c(-c2cccc(OCc3ccccc3)c2)nc2c1c(=O)[nH]c(=O)n2Cc1ccccc1	-15.8%	-3.4%	-15.0	u	2.9%	-8.1%
CC(C)(C)c1ccc(C(=O)Nc2ccc(Oc3cccnc3)nc2)cc1	-24.2%	u	-65.6*	u	2.82µM*	9.1%
CC(=O)Cc1cc(O)c2ccccc2c1OC(=O)c1ccccc1	u	1.9%	-73.3*	-25.5%[46.1 µM]	-7.5%	-19.2%[46.1 µM]
O=C(NCCN1C(=O)S/C(=C\c2ccc(Cl)c([N+](=O)[O-])c2)C1=O)C1=COCCO1	-1.6%	-9.7%	2.0	u	11.2µM*	u
COc1cc(S(=O)(=O)Nc2ccc3nc(C)sc3c2)ccc1NC(C)=O	x	x	-88.3*	x	u	x
Cc1ccc2nc(-c3ccc(NC(=S)NCC(C)(C)CN(C)C)cc3)sc2c1	x	x	9.9	x	2.24µM*	x
COc1ccc(CCN2C(=O)CN(C3CCCCCC3)C(=O)C2c2ccc(C)cc2)cc1OC (stereo not given)	-12.0%	-14.8%	42.9	10.2%[46.1 µM]	x	x
COc1cc(OC)cc(C(=O)Nc2ccc3nc4n(c(=O)c3c2)CCCCC4)c1	-8.9%	-9.4%	17.4	-13.4%[46.1 µM]	u	u
Cn1c(-c2ccc(F)cc2)cnc1NCc1cc2c(cc1[N+](=O)[O-])OCO2	-6.2%	-13.3%	11.8	14.0%	12.6µM*	u
CCOC(=O)Cc1csc(NC(=O)c2c(O)c3ccccc3n(CCC(C)C)c2=O)n1	i	-12.2%	-2.2	-10.1%	10µM*	u
O=C(c1cccs1)N(Cc1nc2sc3c(c2c(=O)[nH]1)CCCC3)C1CCCC1	12.6µM*	-17.2%	-71.2*	3.55µM*	u	u
OCCCNc1cc(-c2ccnc(Nc3cccc(Cl)c3)n2)ccn1	u	1µM*	-97.4*	x	2µM*	x
CC(=O)c1ccccc1NC(=O)CSc1nc2ccccc2c(=O)n1CCCN1CCOCC1	-11.2%	-5.3%	-22.2	3.4%	-12.3%	5.0%
COc1ccccc1CNC(=O)CCn1c(=O)c2cccn2c2cccnc21	-1.7%	-0.3%	-18.0	10.1%[46.1 µM]	x	x
Cc1cc(C)cc(OCc2nc3ncc(Br)cc3[nH]2)c1	u	-28.2%	-62.5*	u	u	u
CC(C)c1nn2c(=O)cc(COC(=O)c3ccccc3NC(=O)c3cccs3)nc2s1	i	-4.4%	-23.9	10.5%[46.1 µM]	x	x
O=C(c1ccco1)N1CCN(c2ccc([N+](=O)[O-])cc2F)CC1	-13.8%	-6.5%	7.6	14.5%[46.1 µM]	-18.1%	17.8%[46.1 µM]
O=C(NCc1ccccc1)C1=C[C@H](c2ccccc2)C[C@H](OCc2ccc(CO)cc2)O1	-13.4%	-20.4%	-90.7*	x	-4.4%	x
CC(C)C[C@@H](CN1CCCC1CN1C(=S)NC[C@@H]1Cc1ccc(O)cc1)N1C[C@H](Cc2ccc(O)cc2)N(CC2CCCCC2)C1=S (stereo not given in full)	u	10µM*	-98.1*	x	u	x
O=C1C(Cl)=C(NCCCN2CCOCC2)C(=O)c2ccccc21	-10.9%	22.6%	6.2	u	10µM*	u
C/C(=N\O)c1sc(-c2ccccc2)nc1C	0.1%	-11.3%	102.6	x	9.7%	x
SMILES	VACV mCherry inh	VACV Venus inh	HCMV inh	LASV entry inh	HCV inh	MARV entry inh
CCCCCCCn1c(=O)c(C(=O)OC)c(N)c2ccccc21	-5.5%[7.34 µM]	-10.9%[7.34 µM]	-89.3*	u	u	u
CN1C(=S)SC(/[N+]([O-])=C/c2ccc(Cl)cc2)C1(C)C (stereo not given)	-23.2%	-13.3%	-65.2*	-12.6%	16.1%	0.9%[46.1 µM]
O=C(N/N=C(\c1ccccc1)c1cccnc1)c1cccc(F)c1	3.16µM*	u	-112.0*	u	u	u
CC(C)C[C@H]1CNC(=S)N1C[C@H]1CCCN1C[C@H](CC(C)C)N1C[C@H](Cc2ccc(O)cc2)N(CC2CCCCCC2)C1=S	6.7%	-10.3%	-101.4*	x	x	x
CN(C)c1ccc(/C=C2\C=Cc3ccccc32)c(Cl)c1	i	-16.0%	x	x	x	x
CCOC(=O)Cc1csc(NC(=O)C(CC(C)C)NC(=O)C2CCCCC2)n1 (stereo not given)	x	x	-35.9	x	14.1µM*	x
O=C(Nc1ccc(S(=O)(=O)Nc2cnc3ccccc3n2)cc1)c1ccc(F)cc1	i	-1.8%	-9.9	-9.8%	-20.5%	-12.7%[46.1 µM]
CCCCCCCCn1c(=O)c(C(=O)OC)c(N)c2ccccc21	u	u	-64.4*	u	12.6µM*	u
COc1ccccc1CNC(=O)CSc1nc2ccccc2c(=O)n1CCCN1CCOCC1	-18.2%	-24.9%	-34.3	-3.9%	-16.2%	-11.2%[46.1 µM]
NCCCC[C@@H](N)C(=O)O	-13.8%	-4.0%	x	x	x	x
Cn1c(-c2cccc(F)c2)nc2c1c(=O)[nH]c(=O)n2Cc1ccccc1	u	-11.7%	30.8	8.91µM*	0.2%	-0.3%[46.1 µM]
COC(=O)C1=C(C)N(Cc2ccccc2)C(=O)NC1c1ccco1 (stereo not given)	x	x	x	x	x	12.6%[14.2 µM]
CCCN1CNc2c(c(=O)[nH]c(=S)n2CCc2cccc(Cl)c2Cl)C1	-7.9%	-29.0%	x	x	x	x
COC(=O)c1ccc2nc(NC(=O)C3CCCCC3)sc2c1	x	x	136.6	14.1%	6.0%	u
CN(Cc1cccc(F)c1)CC(O)COCc1ccccc1Cl (stereo not given)	-7.0%	1.5%	11.7	-5.4%[46.1 µM]	10.2%	9.4%[46.1 µM]
Fc1ccc(CN2CCN(c3ncccn3)CC2)cc1	-13.2%	-16.1%	-34.5	8.5%	23.7%	-16.2%
CC(=O)/C(=C/c1ccccc1)C(=O)Nc1ccccc1C	u	u	-96.3*	x	u	x
Cc1ccc(CCNS(=O)(=O)c2ccc3c(c2)CC(C)N3C(=O)C2CCC2)cc1 (stereo not given)	-14.1%	-9.4%	0.6	u	x	x
CC(C)C[C@@H](CN1CCC[C@@H]1CN1C(=S)NC[C@@H]1Cc1ccccc1)N1C[C@H](Cc2ccc(O)cc2)N(CC2CCCCCC2)C1=S	4.5%	-9.3%	-26.3	x	x	x
CC(=O)Oc1c(C)cc(O)c2ccccc12	x	x	x	x	10µM*	-4.8%
COCc1cc(=O)n2[nH]cc(-c3ccccc3)c2n1	-19.4%	-20.5%	44.6	15.2%	4.7%	-1.4%
CN(C)S(=O)(=O)c1cccc(NC(=O)CCc2nc3sc4c(c3c(=O)[nH]2)CCCC4)c1	x	x	-67.2*	x	u	x
CC(=O)c1cccc(Nc2nc(-c3cccnc3)cs2)c1	u	-24.6%	38.4	u	u	u

Assay outcomes as filed in PubChem BioAssay.
